# From the OligoGym collection
# Target: WFIKKN1
# Assay: pooled miR-30 sensor sort-seq; sequence = guide strand
# Details: shRNA
# Also: reference of the scale not given here.
row,Sequence,sensor-assay potency score (higher = more potent)
1,TTCTTGACGCGCTTCTCGCTGG,-0.797
2,AAGAACTTGAGGCCCATCTTGT,-0.385
3,TCGCTGGTGACTCTGCTTCTCC,-1.48
4,TCATCCTTGAGCACGTCCTCGA,-0.412
5,TCGGCGTCCATATAGCAGCGGT,-1.4
6,TGATGCAGCACTTCTCAGCAGC,-0.485
7,TTGACGCGCTTCTCGCTGGCGG,-0.83

# Target: WIZ
# Assay: as above
# Details: shRNA
row,Sequence,sensor-assay potency score (higher = more potent)
1,TCTTCTTGAGGATCTCTCGCAG,-0.0721
2,TTTGGAGAAGTTCATCTCCAGG,-1.49
3,TTGACAAGTGATGTCTGGGGGG,-0.32
4,TTGGCCTTGACCTCTGCTGGGA,-0.479
5,TTCTCGAAGAACTCGCCGCAGA,-0.9
6,TATTTGTTCAGGCTTCAGCTTC,-1.07
7,TTCTTCTTGAGGATCTCTCGCA,-0.31
8,TTCAAATTTGTTGATGTTCTGC,0.0401
9,TTCTGCTGTAGGTCATTGGTGT,-0.0622
10,TTGAGGATCTCTCGCAGTGTGT,-1.29
11,AATTCCACCTCACAGAACCTGC,-1.06
12,TTTGTTGATGTTCTGCCGCTGG,-0.379

# Target: WNK4
# Assay: as above
# Details: shRNA
row,Sequence,sensor-assay potency score (higher = more potent)
1,TTTCCTCGTACATCTCGGGGGC,-0.103
2,TTTCTGTAGTGTCTGTAGTGTT,-0.643
3,TTTTCTGTAGTGTCTGTAGTGT,0.147
4,TAGTTCATCCACACTGGGCTGG,-0.183
5,TTTTCCTCGTACATCTCGGGGG,0.127
6,TACTTTTCCTCGTACATCTCGG,-0.00694
7,ATTGTCGCACTTGAGATCCCGG,-0.626
8,TACACCGTCTTGAAGGAGCCAC,-0.497
9,TTCTGTAGTGTCTGTAGTGTTT,-0.833
10,TTGTTGATCAGAAAGCATCAGA,-0.592
11,TTGAGGTATCGGCCATCGGGGG,-1.54
12,TCAAACTTGAGGTATCGGCCAT,-0.186

# Target: WNT16
# Assay: as above
# Details: shRNA
row,Sequence,sensor-assay potency score (higher = more potent)
1,TTAACAGTTGAAACTGATCTGT,-0.124
2,TTATCTTCTACACAGTAGTTGG,-1.09
3,TCTACTGACATCAACTTGGCGA,-0.481
4,TAACAGTTGAAACTGATCTGTG,0.0469
5,TTTCTTATCTTCTACACAGTAG,-0.455
6,TTCTTTACAAAACACTGTCTTT,-0.946
7,TAACTTTTCAACATCTTCTATC,-0.48
8,TTAACTTTTCAACATCTTCTAT,-0.546
9,TAAAATATAATAAATATCCAGG,-0.303
